Results taken from PubChem BioAssay AID686978 (National Center for Advancing Translational Sciences (NCATS), 2013).
Out of some 420,000 compounds screened, about 64,000 (15%) were called active. Roughly 27% stayed inconclusive and do not appear here. The list is a sample of the results. Values without a mark were called inactive. Calls come from the whole dose curve; as a rule, active = well fitted inhibition curve with a large enough effect; inconclusive = small, poorly fitted or top-dose-only effect; inactive = flat fitted curve, though single readings scatter.

Assay: qHTS for Inhibitors of human tyrosyl-DNA phosphodiesterase 1 (TDP1): qHTS in cells in absence of CPT; note: nearly all actives have a fitted effect of over 55% in size
Conditions: DT40 Tdp1-/- hTDP1 cells, no CPT, ATP luminescence, 48 h; activity change, negative = growth inhibition: at 46.2 µM (top of the series)
Method in brief: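 Luminescent ATP content (CellTiter-Glo) served as the growth readout. Knockout chicken DT40 cells expressing human TDP1 were exposed to compounds without camptothecin for a minimum 48 hr at 37 °C.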
% is set by controls: 0 for no effect and ±100 for the full control effect; potency is the fitted concentration of half-maximal effect.

For `C/C(CC(=O)Nc1ccc(C)cc1C)=N\NC(=O)C(C)C`, which “activity change, negative = growth inhibition” value is on record?
Its value is 8.43%.

Which “activity change, negative = growth inhibition” value does the source give for `O=C(COC(=O)c1ccc[nH]c1=O)Nc1ccc2c(c1)OC(F)(F)O2` here?
Its value is 7.51%.

With `CC(C)[C@H](NC(=O)c1ccc(F)cc1)C(=O)OCC(=O)NC(=O)c1cccn1C` as the compound, how does the “activity change, negative = growth inhibition” value read?
Its value is -6.12%.

With `O=C(COC(=O)/C=C/c1ccc(Cl)cc1)NC1CCS(=O)(=O)C1` (centres undefined) as the compound, how does the Potency read?
The Potency was 18.4 µM (active).

Which Potency does the source give for `Cn1c(=O)[nH]c(=O)c2c1nc(N1CCN(C(c3ccccc3)c3ccccc3)CC1)n2CCO` here?
Its Potency is 16.4 µM (active).

Which “activity change, negative = growth inhibition” value does the source give for `Cc1cc(=O)[nH]c(N/N=C/c2ccc3c(c2)OCCO3)n1` here?
The value was 16.8%.

For `COc1ccc(NS(=O)(=O)c2ccc(N3CCOCC3)c(NC(=O)/C=C/C(=O)O)c2)cc1`, which “activity change, negative = growth inhibition” value is on record?
The value was -23.9%.

Which “activity change, negative = growth inhibition” value does the source give for `CN1C(=O)/C(=C/c2ccco2)SC1=Nc1cccc(C(=O)O)c1` here?
The value was -0.247%.

For `Cc1cc(C)n(-c2ccc(C(=O)O)cc2[N+](=O)[O-])n1`, which “activity change, negative = growth inhibition” value is on record?
Its value is -0.656%.

For `COc1ccc(-c2nc3c(c(SCC(=O)Nc4ccc(C(=O)O)cc4)n2)Cc2ccccc2O3)cc1`, which “activity change, negative = growth inhibition” value is on record?
The value was -7.92%.

Which “activity change, negative = growth inhibition” value does the source give for `CCN(Cc1ccccc1)C(=O)CSc1nc(C)cc2c1C(=O)OC2` here?
Its value is -3.19%.

Which Potency does the source give for `CCc1ccccc1NC(=O)/C(=C/c1ccccc1)c1ccccc1` here?
The Potency was 23.1 µM (active).

Which “activity change, negative = growth inhibition” value does the source give for `COc1ccc(S(=O)(=O)N2CCOCC2)cc1NC(=O)CSc1ncnc2ccccc12` here?
Its value is 22.5%.

With `O=c1[nH]c2ccc(S(=O)(=O)N3CCCC3)cc2[nH]1` as the compound, how does the “activity change, negative = growth inhibition” value read?
The value was -28.6%.

For `CN1CCN(C(CNS(=O)(=O)c2cccs2)c2cccnc2)CC1` (centres undefined), which “activity change, negative = growth inhibition” value is on record?
Its value is 7.04%.

For `COCCNC(=O)c1ccc2nc(Cc3ccc(OC)c(OC)c3)oc2c1`, which “activity change, negative = growth inhibition” value is on record?
The value was 0.0783%.

For `CS(=O)(=O)N1CCc2nc(-c3ccccc3)sc2C1`, which “activity change, negative = growth inhibition” value is on record?
The value was 2.11%.

Which Potency does the source give for `CCOc1ccc2nc(N3CCC(C(=O)Nc4cc(C)ccc4C)CC3)sc2c1` here?
The Potency was 16.4 µM (active).

With `CCc1ccc(Oc2coc3cc(OC(=O)c4cc5ccccc5oc4=O)ccc3c2=O)cc1` as the compound, how does the “activity change, negative = growth inhibition” value read?
Its value is -9.4%.

Which “activity change, negative = growth inhibition” value does the source give for `Cc1ccc(-c2ccc(=O)n(CC(=O)NCCCN3CCCCC3)n2)cc1` here?
Its value is -4.15%.

For `Nc1nnnn1/N=C/c1cc([N+](=O)[O-])ccc1O`, which “activity change, negative = growth inhibition” value is on record?
The value was -19%.

For `Cc1cc2c(=O)n(CC(=O)NCC(=O)Nc3ccc(C(C)C)cc3)cnc2s1`, which “activity change, negative = growth inhibition” value is on record?
The value was 11.4%.

Which Potency does the source give for `Brc1ccc(-c2csc(N/N=C/c3ccc4c(c3)OCO4)n2)cc1` here?
Its Potency is 8.2 µM (active).

For `CCOc1ccc(-c2nonc2NC(=O)c2oc3ccc(C)cc3c2C)cc1OCC`, which “activity change, negative = growth inhibition” value is on record?
Its value is -16.5%.

For `CN1CCN(CCNC(=O)Nc2ccc([N+](=O)[O-])cc2)CC1`, which “activity change, negative = growth inhibition” value is on record?
Its value is -27.3%.

With `O=C1CCC[C@@H]2C[C@@]3(C[C@@H]4CCN1[C@H]24)Nc1ccccc1NC3=NCc1ccccc1` as the compound, how does the Potency read?
Its Potency is “inactive”.

For `CCN(CC(=O)NC(C)C)C(=O)c1cc(S(=O)(=O)N2CCCCC2)ccc1N1CCCCC1`, which “activity change, negative = growth inhibition” value is on record?
The value was -13.3%.

For `Cc1nc2ccn(Cc3cccs3)c(=O)c2cc1C(=O)NCc1ccc(Cl)cc1`, which Potency is on record?
The Potency was 16.4 µM (active).

With `Cc1ccc(-n2ncc(C(=O)NC3CC3)c2C2CCN(C(=O)OC(C)(C)C)CC2)c(C)c1` as the compound, how does the “activity change, negative = growth inhibition” value read?
Its value is -18.3%.

With `C=C1CCN([C@H](C(=O)NCc2cc(OC)c(OC)c(OC)c2)C(C)C)S(=O)(=O)c2ccccc21` as the compound, how does the “activity change, negative = growth inhibition” value read?
Its value is -3.89%.

Which “activity change, negative = growth inhibition” value does the source give for `CCCCCC1CC(COc2ccccc2)OC1=O` (centres undefined) here?
The value was 0.957%.

With `CN(C)c1nc(=Nc2cccc(Cl)c2)ss1` as the compound, how does the Potency read?
The Potency was 0.206 µM (active).

With `CCn1nc(C)c(CNC(=O)C2CCC(=O)N(Cc3cccc(F)c3)C2)c1C` (centres undefined) as the compound, how does the “activity change, negative = growth inhibition” value read?
The value was -2.49%.

With `COc1cccc(NC(=O)N(Cc2cn(C)c3ccccc23)C2CCCCCC2)c1` as the compound, how does the Potency read?
Its Potency is 5.8 µM (active).

With `Cc1cccc(NC(=O)c2cc(N3C(=O)CCC3=O)ccc2Cl)n1` as the compound, how does the “activity change, negative = growth inhibition” value read?
Its value is -0.716%.

For `COc1ccc([C@H]2N[C@]3(CCCN(Cc4ccco4)C3=O)[C@H]3C(=O)N(C)C(=O)[C@@H]23)cc1`, which “activity change, negative = growth inhibition” value is on record?
Its value is -28.7%.

Which “activity change, negative = growth inhibition” value does the source give for `Cc1ccc(/C=N/NC(=O)CN2CCN(Cc3ccccc3)CC2)s1` here?
The value was -20.3%.

With `C[C@H](NC(=O)[C@@H]1CCCN1C(=O)[C@@H]1CCCN1C(=O)c1ccccc1)c1ccccc1` as the compound, how does the “activity change, negative = growth inhibition” value read?
Its value is -23.5%.

Which “activity change, negative = growth inhibition” value does the source give for `CCc1ccc(NC(=O)NC(C)c2ccc3c(c2)OCO3)cc1` (centres undefined) here?
Its value is -4.68%.

With `O=S(=O)(NCC1CCCO1)c1cnc(Cl)c(Cl)c1` (centres undefined) as the compound, how does the “activity change, negative = growth inhibition” value read?
The value was -0.359%.

With `CC(=O)Nc1ccc(/C=N/NC(=O)c2cccs2)cc1` as the compound, how does the “activity change, negative = growth inhibition” value read?
Its value is 0.163%.

With `N#Cc1ccc(C(=O)Nc2cccc3cccnc23)c(F)c1` as the compound, how does the “activity change, negative = growth inhibition” value read?
The value was 12.3%.

Which “activity change, negative = growth inhibition” value does the source give for `CN(c1nc2ccccc2n2c(-c3ccco3)nnc12)S(=O)(=O)c1ccccc1` here?
The value was -12.7%.

For `CC(=O)Nc1ccc(NC(=O)C2CCCN2S(=O)(=O)c2cccc(C(F)(F)F)c2)cc1` (centres undefined), which “activity change, negative = growth inhibition” value is on record?
The value was 8.22%.

Which “activity change, negative = growth inhibition” value does the source give for `COc1ccc(NC(=O)CNc2cc(S(=O)(=O)N3CCOCC3)ccc2N2CCOCC2)c(OC)c1` here?
The value was 2.99%.

For `COc1ccc(OC)c(NC(=O)CSc2nc(N)c(-c3ccccc3)c(=O)[nH]2)c1`, which “activity change, negative = growth inhibition” value is on record?
The value was 2.08%.

Which “activity change, negative = growth inhibition” value does the source give for `Nc1nc(SCC(=O)N2CCN(S(=O)(=O)c3ccc(Cl)cc3)CC2)n[nH]1` here?
The value was 19.5%.

With `CN(CC(=O)NCCN1CCOCC1)S(=O)(=O)c1ccc(F)cc1` as the compound, how does the “activity change, negative = growth inhibition” value read?
Its value is 5.76%.

For `O=C(CCC(=O)N1CCN(S(=O)(=O)c2ccccc2)CC1)NC1CCCc2ccccc21` (centres undefined), which “activity change, negative = growth inhibition” value is on record?
The value was -23.6%.

For `CCc1cc(-c2nnc(SCC(=O)NC3CC3)n2C)cs1`, which “activity change, negative = growth inhibition” value is on record?
The value was 1.5%.

Which Potency does the source give for `CN1CCC[C@@H]1CCO[C@](C)(c1ccccc1)c1ccc(Cl)cc1` here?
Its Potency is 26.6 µM (active).

Which “activity change, negative = growth inhibition” value does the source give for `CC(C)NC(=O)N1CC[C@@]2(CCCN(C(=O)c3cccn3C)C2)C1` here?
Its value is -10.1%.

Which Potency does the source give for `Cc1noc(/C=C/c2ccco2)c1S(=O)(=O)N1CCC(C(=O)Nc2ccc(Cl)cn2)CC1` here?
Its Potency is 18.4 µM (active).

With `O=C(NC1Cc2ccccc2C1)c1cc(COc2cccc(C(F)(F)F)c2)on1` as the compound, how does the “activity change, negative = growth inhibition” value read?
The value was -11.7%.

Which “activity change, negative = growth inhibition” value does the source give for `O=[N+]([O-])c1cccc(C2=NCCS2)c1` here?
The value was -20%.

With `CCc1c(O)cc2n(c1=O)-c1ccccc1C2(C)C` as the compound, how does the “activity change, negative = growth inhibition” value read?
The value was -23.2%.

Which “activity change, negative = growth inhibition” value does the source give for `CCN(CC)S(=O)(=O)c1ccc(Cl)c(NC(=O)c2ccncc2)c1` here?
The value was -13.3%.

Which “activity change, negative = growth inhibition” value does the source give for `O=C(NCC1CCC(C(=O)O)CC1)OCc1ccccc1` (centres undefined) here?
Its value is -0.127%.

For `CCOC(=O)N1CCN(C(=O)c2ccc3c(c2)N(Cc2ccc(C)cc2)CCS3)CC1`, which Potency is on record?
The Potency was 23.1 µM (active).

With `CCCC(=O)Nc1ccc2c(c1)nc1n2CCSC1` as the compound, how does the “activity change, negative = growth inhibition” value read?
Its value is -2.08%.

With `Cc1csc(NC(=O)c2ccc(C)s2)n1` as the compound, how does the “activity change, negative = growth inhibition” value read?
The value was -3.86%.

With `Cc1nn(C(C)CC(=O)O)c(C)c1C` (centres undefined) as the compound, how does the “activity change, negative = growth inhibition” value read?
The value was 5.41%.

With `CCOC(=O)c1nnn2c1nc(N1CCN(c3ccccc3)CC1)c1ccccc12` as the compound, how does the Potency read?
The Potency was 14.6 µM (active).

For `Nc1ncnc2c1ncn2[C@@H]1O[C@H](C(=O)N2CCSC2)[C@@H](O)[C@H]1O`, which “activity change, negative = growth inhibition” value is on record?
The value was -25.8%.

For `CCC1=Nc2cc(C(=O)NCCCOC(C)C)ccc2Sc2ccc(C)cc21`, which Potency is on record?
The Potency was 0.517 µM (active).

For `N#Cc1ccc(OCC(=O)NC(=O)NC2CCS(=O)(=O)C2)cc1` (centres undefined), which “activity change, negative = growth inhibition” value is on record?
The value was -1.97%.

With `COc1cc(OC)cc(C(=O)Nc2ccc(-c3nc4ccccc4o3)c(O)c2)c1` as the compound, how does the Potency read?
The Potency was 16.4 µM (active).

For `CCN(C(=O)CSc1cccc[n+]1[O-])c1ccccc1`, which Potency is on record?
Its Potency is 1.84 µM (active).

With `COc1ccc2c(c1)OC(O)(C(F)(F)C(F)F)CC2=O` (centres undefined) as the compound, how does the Potency read?
Its Potency is 23.1 µM (active).
